Data as given in PubChem BioAssay AID449762 (Southern Research Specialized Biocontainment Screening …, 2010).
Screen size: about 330,000 compounds; about 1,900 (0.58%) were called active. Another 4% or so got no clear call; they are omitted. No stated cut-off is given here; in the data, inconclusive means inhibition above about 70% without an active follow-up result; inactive means below that. Not all results are given here. Potency and affinity values are given separately.

Experiment: M. tuberculosis growth inhibition, HTS (AID 449762);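 further: bacterial growth assessed after seven days of incubation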
Conditions: M. tuberculosis H37Rv growth inhibition, 7H9 media; at 25 µM; hits give high values

Row | SMILES | inhibition
1 | CC(C)(C)c1ccc(C(=O)N2CCC(=O)N(C(COCc3ccccc3)Cc3ccccc3)CC2)cc1 (stereo unspecified) | -7.28% (inactive)
2 | C=CCNc1oc(-c2ccc(OCC)cc2)nc1C#N | 0.33% (inactive)
3 | Cc1ccc(S(=O)(=O)N2CCN(Cc3nc4ccccc4n3C)CC2)cc1 | -10.2% (inactive)
4 | CC(OC(=O)c1nc(Cl)ccc1Cl)C(=O)Nc1ccc2c(c1)OCCO2 (stereo unspecified) | 23.5% (inactive)
5 | Cc1ccc(OCCCCN2CCCCC2)c(C)c1 | 0.08% (inactive)
6 | Cc1ccc(OCCCCNC2CCCCC2)c(C)c1 | 0.93% (inactive)
7 | O=C(COC(=O)C1=Cc2ccccc2OC1)NCc1ccccc1 | -0.53% (inactive)
8 | Cc1ccc2c(c1)N(CC(=O)OC(CC(C)C)C(=O)NC1CCCC1)C(=O)CO2 (stereo unspecified) | 0.6% (inactive)
9 | Cc1nc(-c2ccccc2)sc1C1(C)CC(c2ccc(OC(F)(F)F)cc2)=NO1 (stereo unspecified) | 1.65% (inactive)
10 | Cc1nc(NC(=O)c2ccccc2)sc1C1(C)CC(c2ccccc2F)=NO1 (stereo unspecified) | -0.28% (inactive)
11 | CN1C(=O)C(O)(CC(=O)c2cccnc2)c2ccccc21 (stereo unspecified) | -2.52% (inactive)
12 | CCC1CN(C(=O)N2CCC(C(=O)NCc3ccc(C)o3)CC2)c2cc(C)ccc2O1 (stereo unspecified) | -5.76% (inactive)
13 | Cc1ccnc(N/C=C(/NC(=O)c2ccccc2)C(=O)NN)n1 | 2.37% (inactive)
14 | COc1ccc(-n2c(C)cc(C(=O)COC(=O)Cn3cnc4ccccc43)c2C)cc1 | 5.9% (inactive)
15 | COc1ccc(C(=O)OCC2CC(c3ccccc3)=NO2)cc1OC (stereo unspecified) | 2.23% (inactive)
16 | COc1ccccc1C1=NOC(COC(=O)c2ccc(Br)cc2)C1 (stereo unspecified) | 66.3% (inactive)
17 | COC(C[C@H]1O[C@H]1C(=O)[C@@H](C)OCc1ccccc1)OC | -3.98% (inactive)
18 | Cc1ccc(NC(=O)/C(C#N)=N/Nc2ccc(C(=O)O)cc2)c(C)c1 | -9.1% (inactive)
19 | CCOC(=O)C1CCN(Cc2coc3c(Cl)cc(Cl)cc3c2=O)CC1 | 10.8% (inactive)
20 | COc1ccc(F)cc1S(=O)(=O)NCc1ccccc1 | -3.97% (inactive)
21 | CCN(c1ccc(OC)cc1)S(=O)(=O)c1ccc2c(c1)CCN2C(=O)CCC(=O)O | -2.77% (inactive)
22 | CCOC(=O)N1CCC(=C2c3ccc(Cl)cc3CCc3cccnc32)CC1 | 2.73% (inactive)
23 | c1ccc2c(c1)CCc1ccccc1C2=C1CCNCC1 | -0.99% (inactive)
24 | CC(C)(C)NC(=O)C(c1ccco1)N(C(=O)Cn1nnc(-c2ccc(F)cc2)n1)c1cccc(F)c1 (stereo unspecified) | 5.34% (inactive)
25 | Cc1cc(N2CCN(Cc3nc(-c4ccc(Cl)cc4)oc3C)CC2)cc(C)n1 | 15.9% (inactive)
26 | Cc1cc(N2CCN(Cc3nc(-c4ccc(F)cc4)oc3C)CC2)cc(C)n1 | 9.44% (inactive)
